Assay outcomes: PubChem BioAssay, several laboratories
Pemphigus Ab inh: inhibitors of pemphigus antibody binding to DSG3, primary screen, biochemical, bead-based, flow cytometry, scFv-GFP; Desmoglein-3 (Homo sapiens), P32926; DSG3-coupled beads, scFv-anti-DSG3-GFP binding; stronger effect = lower value; binding (percent of control), % at 10 µM; actives 0.48% (n = 310,000);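 active = binding more than 3 SD below its plate's average and above zero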;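 note: hits lower antibody fragment binding to DSG3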
ADAM17 inh: ADAM17 inhibitors, primary screen, biochemical, QFRET. Disintegrin and metalloproteinase domain-containing protein 17 (Homo sapiens), P78536. recombinant ADAM17, EDANS/DABCYL FRET peptide cleavage. inhibition, % at 6.95 µM. actives 0.83% (n = 370,000);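 active = inhibition above the mean of compounds lying between control limits plus 3 SD, set per campaign, cut at about 8.5% in these data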
Target sequence (P78536 215-824 limits assumed): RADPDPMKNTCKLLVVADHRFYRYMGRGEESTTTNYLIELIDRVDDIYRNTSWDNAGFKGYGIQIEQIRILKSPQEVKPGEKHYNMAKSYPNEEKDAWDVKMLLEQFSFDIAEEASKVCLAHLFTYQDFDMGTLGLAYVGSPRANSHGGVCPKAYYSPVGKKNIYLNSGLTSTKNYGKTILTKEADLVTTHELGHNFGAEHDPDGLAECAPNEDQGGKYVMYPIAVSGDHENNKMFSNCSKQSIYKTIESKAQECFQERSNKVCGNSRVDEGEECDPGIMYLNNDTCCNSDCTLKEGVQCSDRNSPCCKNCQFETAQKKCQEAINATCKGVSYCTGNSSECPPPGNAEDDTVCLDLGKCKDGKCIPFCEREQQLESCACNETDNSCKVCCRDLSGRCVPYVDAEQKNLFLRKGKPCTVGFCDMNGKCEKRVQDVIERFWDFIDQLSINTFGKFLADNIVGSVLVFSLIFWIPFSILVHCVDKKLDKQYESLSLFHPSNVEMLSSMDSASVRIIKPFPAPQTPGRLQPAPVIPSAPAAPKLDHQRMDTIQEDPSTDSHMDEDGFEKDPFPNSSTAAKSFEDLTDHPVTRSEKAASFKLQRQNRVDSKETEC
ADAM10 inh: human ADAM10 inhibitors, primary screen, biochemical, QFRET, HTS; actives 0.62% (n = 370,000); recombinant ADAM10, EDANS/DABCYL FRET peptide cleavage, 3 h; AID 720582, 2013; Disintegrin and metalloproteinase domain-containing protein 10 (Homo sapiens), O14672; inhibition, % at 7 µM;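 active = inhibition above a per-campaign cutoff equal to the mean of compounds falling between control-based bounds plus 3 SD, cut at about 20% in these data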
KLK7 zymogen act: proKLK7 zymogen activators, primary screen, biochemical, fluorescence intensity. AID 652039, 2013. Kallikrein-7 (Homo sapiens), P49862. activation, % at 7 µM. actives 0.9% (n = 370,000). purified proKLK7, EDANS-DABCYL substrate fluorescence; 100% is mature enzyme control, 0% vehicle;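 active = activation above the mean of all tested compounds plus 3 SD, computed per campaign excluding outliers beyond control limits, cut at about 13% in these data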
MPTP block: mitochondrial permeability transition pore inhibitors, primary screen, biochemical, isolated mouse mitochondria, absorbance; inhibition, % at 10 µM; Ca2+ swelling absorbance, 30 min; actives 1.4% (n = 360,000);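 active = inhibition of 50% or more, scaled per plate between neutral and stimulator controls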
rCAG binder: binders of r(CAG) RNA repeats, primary screen, biochemical, fluorescence | r(CAG) RNA repeat, TO-PRO-1 dye displacement fluorescence | inhibition, % at 3 µM | actives 1.3% (n = 370,000) | AID 651821, 2012;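 active = inhibition above the plate cutoff, the mean of all test compounds on that plate plus 3 SD, cut at about 35% in these data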;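 note: higher means more dye released from RNA so lower well fluorescence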
ADAM10 confirm: human ADAM10 inhibitors, confirmation, biochemical, QFRET, triplicate; AID 743208, 2013; shares compounds with ADAM10 inh; inhibition, % at 6.95 µM; actives 1% (n = 2,100); ADAM10 QFRET peptide cleavage, EDANS fluorescence;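 active = inhibition above about 20% chosen separately for each screening run, limit read from the data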
ADAM17 ctr: ADAM17 inhibitors, counter-screen for ADAM10 exosite inhibitor project, biochemical, QFRET, high throughput. shares compounds with ADAM10 inh. ADAM17 QFRET peptide cleavage, EDANS fluorescence. inhibition, % at 6.95 µM. actives 0.5% (n = 2,100);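 active = mean triplicate inhibition above the solvent-only control wells' mean plus 3 SD, cut at about 12% in these data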
ADAM10 ctr: ADAM10 inhibitors, counter-screen for ADAM17 exosite inhibitor project, biochemical, FRET, human ADAM10; shares compounds with ADAM17 inh; recombinant ADAM10, EDANS/DABCYL FRET peptide cleavage, 3 h; actives 47% (n = 2,900); AID 743256, 2014; inhibition, % at 6.95 µM;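 active = mean inhibition over the triplicate runs exceeds the activity threshold set in the earlier primary screen, cut at about 20% in these data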
ADAM17 confirm: ADAM17 inhibitors, hit retest, confirmation, biochemical, QFRET peptide cleavage | AID 743257, 2014 | actives 65% (n = 2,900) | inhibition, % at 6.95 µM | recombinant ADAM17, EDANS/DABCYL QFRET peptide cleavage | shares compounds with ADAM17 inh;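 active = mean inhibition across replicates above the hit cutoff set in the primary screen, cut at about 8.5% in these data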
Numbers stand for hits. An excerpt weighted towards active compounds, which were near 4.7% of everything screened.

`CCOC(=O)c1c(C)[nH]c(C)c1C(=O)COC(=O)c1cccc(C)c1O` gave Pemphigus Ab inh inactive, ADAM17 inh 9.3, ADAM10 inh 20.0, KLK7 zymogen act inactive, MPTP block inactive, rCAG binder inactive, ADAM10 confirm inactive, ADAM17 ctr inactive, ADAM10 ctr inactive and ADAM17 confirm inactive.
For COc1ccc(/C=C(/C(=O)Nc2ccccc2C(=O)NC(C)C)c2ccccc2)cc1 the results were Pemphigus Ab inh inactive, ADAM17 inh 9.6, ADAM10 inh 20.1, KLK7 zymogen act inactive, MPTP block inactive, rCAG binder inactive, ADAM10 confirm inactive, ADAM17 ctr inactive, ADAM10 ctr inactive and ADAM17 confirm inactive.
CCOc1ccccc1NC(=O)N1CCc2ccccc2C1 was read as Pemphigus Ab inh inactive, ADAM17 inh inactive, ADAM10 inh inactive, KLK7 zymogen act inactive, MPTP block inactive and rCAG binder inactive.
Cc1ccc(S(=O)(=O)N(C)c2ccc(OCC(=O)Nc3nc4ccccc4s3)cc2)cc1 was read as Pemphigus Ab inh inactive, ADAM17 inh 18, ADAM10 inh 29, KLK7 zymogen act inactive, MPTP block inactive, rCAG binder inactive, ADAM10 confirm inactive, ADAM17 ctr inactive, ADAM10 ctr 23 and ADAM17 confirm 16.
Screening CCN(CC(=O)Nc1cccc(OC)c1)CC(=O)Nc1ccc(Br)c(C)c1 returned Pemphigus Ab inh inactive, ADAM17 inh 11.8, ADAM10 inh 22.6, KLK7 zymogen act inactive, MPTP block inactive, rCAG binder inactive, ADAM10 confirm inactive, ADAM17 ctr inactive, ADAM10 ctr 44.8 and ADAM17 confirm 16.1.
COc1ccc(NC(=S)Nc2cc(-c3ccccc3)[nH]n2)cc1Cl was read as Pemphigus Ab inh inactive, ADAM17 inh 18.5, ADAM10 inh 32.4, KLK7 zymogen act inactive, MPTP block inactive, rCAG binder inactive, ADAM10 confirm inactive, ADAM17 ctr inactive, ADAM10 ctr 36.1 and ADAM17 confirm 22.4.
For C(=C\c1ccccc1)/CN1CCN(C(c2ccccc2)c2nnnn2-c2ccc3c(c2)OCCO3)CC1 (stereo not given) the results were ADAM17 inh 13.6, ADAM10 inh 29.4, KLK7 zymogen act inactive, MPTP block inactive, rCAG binder inactive, ADAM10 confirm inactive, ADAM17 ctr inactive, ADAM10 ctr 19.8 and ADAM17 confirm 9.9.
`COc1ccc(NC(=O)Nc2ccc3c(c2)C(=O)N([C@H](C)CO)C[C@H](C)[C@@H](CN(C)C(=O)Nc2ccc(C(F)(F)F)cc2)O3)cc1` gave Pemphigus Ab inh inactive, ADAM17 inh 16, ADAM10 inh 32, KLK7 zymogen act inactive, MPTP block inactive, rCAG binder inactive, ADAM10 confirm inactive, ADAM17 ctr inactive, ADAM10 ctr 21 and ADAM17 confirm 12.
Screening C[C@H](NC(=O)c1nc[nH]c1C(=O)N[C@@H](Cc1ccccc1)C(=O)OC(C)(C)C)C(=O)OCc1ccccc1 returned Pemphigus Ab inh inactive, ADAM17 inh 10, ADAM10 inh 25, KLK7 zymogen act inactive, MPTP block inactive, rCAG binder inactive, ADAM10 confirm inactive, ADAM17 ctr inactive, ADAM10 ctr 38 and ADAM17 confirm 25.
For CC(C)C[C@H](NC(=O)c1nc[nH]c1C(=O)NCCCCCNC(=O)OC(C)(C)C)C(=O)OC(C)(C)C the results were Pemphigus Ab inh inactive, ADAM17 inh 9.8, ADAM10 inh 23, KLK7 zymogen act inactive, MPTP block inactive, rCAG binder inactive, ADAM10 confirm inactive, ADAM17 ctr inactive, ADAM10 ctr 35 and ADAM17 confirm 15.
For Cc1ccc(S(=O)(=O)Nc2ccc3ccccc3c2)cc1 the results were Pemphigus Ab inh inactive, ADAM17 inh 17, ADAM10 inh 24, KLK7 zymogen act inactive, MPTP block inactive, rCAG binder inactive, ADAM10 confirm inactive, ADAM17 ctr inactive, ADAM10 ctr inactive and ADAM17 confirm inactive.
For CC(C)(C)NC(=O)C(c1ccncc1)N(C(=O)Cn1nnc(-c2ccc(F)cc2)n1)c1ccccc1F (stereo not given) the results were Pemphigus Ab inh inactive, ADAM17 inh inactive, ADAM10 inh inactive, KLK7 zymogen act inactive, MPTP block inactive and rCAG binder inactive.
`CCC(C)NC(=O)C1CCN(S(=O)(=O)c2cc([N+](=O)[O-])ccc2Cl)CC1` (stereo not given) gave Pemphigus Ab inh inactive, ADAM17 inh inactive, ADAM10 inh inactive, KLK7 zymogen act inactive, MPTP block inactive and rCAG binder inactive.
For COc1cccc(CNC(=O)C2(C)CCCCN2C)c1 (stereo not given) the results were ADAM17 inh inactive, ADAM10 inh inactive, KLK7 zymogen act inactive, MPTP block inactive and rCAG binder inactive.
For CCc1ccc(NC(=O)CO/N=C(\C)c2cc3ccccc3o2)cc1 the results were Pemphigus Ab inh inactive, ADAM17 inh 13, ADAM10 inh 24, KLK7 zymogen act inactive, MPTP block inactive, rCAG binder inactive, ADAM10 confirm inactive, ADAM17 ctr inactive, ADAM10 ctr inactive and ADAM17 confirm 13.
CCN(c1ccccc1)S(=O)(=O)c1cc(C(=O)OC(C)C(=O)Nc2ccc3c(c2)OCCO3)ccc1C (stereo not given) was read as Pemphigus Ab inh inactive, ADAM17 inh 15.1, ADAM10 inh 27.5, KLK7 zymogen act inactive, MPTP block inactive, rCAG binder inactive, ADAM10 confirm inactive, ADAM17 ctr inactive, ADAM10 ctr inactive and ADAM17 confirm 13.1.
